Test results published in PubChem BioAssay.
For some of these results: Entries with a potency or affinity are not part of this list. Activity calls are given as the source filed them. Unless noted, the rule behind the calls is not given here.

Experiments:
[1] = antimalarial activity against Dd2 strain (AID 2302;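 active = growth inhibition above 50% at the single 2 µM test dose, taken to imply half-maximal potency below 2 µM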;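 note: 0% = DMSO untreated growth and 100% = chloroquine plus artemisinin killed control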); conditions: P. falciparum Dd2 in RBCs, LDH growth readout, 72 h; at 2 µM; hits give high values
[2] = HepG2 cytotoxicity, primary screen, cytotoxicity control for P. falciparum antimalarial project, cell-based, ATP luminescence (AID 2303;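 active = inhibition above 50%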;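 note: 0% = DMSO wells and 100% = digitonin-killed cells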); conditions: HepG2 viability, 24-48 h, at 10 µM, hits give high values
[3] = target: L-lactate dehydrogenase (Plasmodium falciparum (isolate CDC / Honduras)) (UniProt Q27743); assay: PfLDH activity inhibition – cell lysate, 3D7 strain, counter-screen for P. falciparum growth inhibition project (AID 2304);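 note: 0% = vehicle and 100% = reference inhibitor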; conditions: P. falciparum 3D7 crude extract, LDH APAD/NBT absorbance; at 2 µM; hits give high values
[4] = inhibition of 3D7 malaria parasite growth – strain 3D7 (AID 2306);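 note: 0% = DMSO wells and 100% = chloroquine plus artemisinin control wells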; conditions: P. falciparum 3D7 erythrocytic growth, LDH absorbance, 72 h; at 2 µM; hits give high values
[5] = target: Calcium-dependent protein kinase 1 (Plasmodium falciparum (isolate 3D7)) (UniProt P62344); assay: PfCDPK1 kinase inhibitors, biochemical, TCAMS library (AID 1159585; cut-off not given, nearly all actives have IC50 up to about 0.98 µM;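 note: inhibitors leave more ATP so luminescence rises with inhibition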); conditions: recombinant PfCDPK1, Kinase-Glo ATP depletion luminescence
[6] = target: Plasmodium falciparum protein kinase 6 (PK6, PF3D7_1337100) (UniProt Q8IDW1); assay: PfPK6 kinase inhibitors, biochemical, TCAMS library (AID 1159586); conditions: recombinant PfPK6, Kinase-Glo ATP depletion luminescence
[7] = target: Protein kinase 7 (PK7), Plasmodium falciparum 3D7 (PF3D7_0213400) (UniProt Q7YTF7); assay: inhibition of Plasmodium PK7 catalytic activity – biochemical, TCAMS antimalarial set, Kinase-Glo luminescence (AID 1159587); conditions: recombinant PfPK7, Kinase-Glo ATP depletion luminescence
[8] = target: Calcium-dependent protein kinase 4 (Plasmodium falciparum (isolate 3D7)) (UniProt Q8IBS5); assay: PfCDPK4 kinase inhibitors, biochemical, TCAMS library (AID 1159588; cut-off not given, nearly all actives have IC50 up to about 0.91 µM); conditions: recombinant PfCDPK4, Kinase-Glo ATP depletion luminescence
Calcium-dependent protein kinase 4 (Plasmodium falciparum (isolate 3D7)), sequence (Q8IBS5 whole entry, looked up): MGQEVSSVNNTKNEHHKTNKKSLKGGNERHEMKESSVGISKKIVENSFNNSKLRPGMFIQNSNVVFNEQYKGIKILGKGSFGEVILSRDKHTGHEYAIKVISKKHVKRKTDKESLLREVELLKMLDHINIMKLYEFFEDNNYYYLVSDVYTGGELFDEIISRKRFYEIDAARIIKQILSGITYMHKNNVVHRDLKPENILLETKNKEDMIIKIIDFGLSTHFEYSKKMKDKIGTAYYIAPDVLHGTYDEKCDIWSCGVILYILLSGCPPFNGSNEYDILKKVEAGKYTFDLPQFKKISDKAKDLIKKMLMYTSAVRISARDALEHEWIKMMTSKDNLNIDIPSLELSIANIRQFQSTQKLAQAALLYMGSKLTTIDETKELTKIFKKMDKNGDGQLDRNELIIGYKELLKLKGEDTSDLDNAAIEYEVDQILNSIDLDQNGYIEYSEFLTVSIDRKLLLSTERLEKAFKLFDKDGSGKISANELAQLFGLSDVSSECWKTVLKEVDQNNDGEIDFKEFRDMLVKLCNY

L-lactate dehydrogenase (Plasmodium falciparum (isolate CDC / Honduras)), sequence (Q27743 whole entry, looked up): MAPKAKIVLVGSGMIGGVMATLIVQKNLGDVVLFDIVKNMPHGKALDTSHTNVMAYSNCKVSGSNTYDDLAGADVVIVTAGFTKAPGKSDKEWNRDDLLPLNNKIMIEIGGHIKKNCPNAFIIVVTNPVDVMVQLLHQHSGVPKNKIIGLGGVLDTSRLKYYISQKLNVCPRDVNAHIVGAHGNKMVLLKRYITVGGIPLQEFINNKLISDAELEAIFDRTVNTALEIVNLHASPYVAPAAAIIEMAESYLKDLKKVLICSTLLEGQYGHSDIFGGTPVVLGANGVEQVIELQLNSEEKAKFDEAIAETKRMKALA
Plasmodium falciparum protein kinase 6 (PK6, PF3D7_1337100), sequence (Q8IDW1 1-305): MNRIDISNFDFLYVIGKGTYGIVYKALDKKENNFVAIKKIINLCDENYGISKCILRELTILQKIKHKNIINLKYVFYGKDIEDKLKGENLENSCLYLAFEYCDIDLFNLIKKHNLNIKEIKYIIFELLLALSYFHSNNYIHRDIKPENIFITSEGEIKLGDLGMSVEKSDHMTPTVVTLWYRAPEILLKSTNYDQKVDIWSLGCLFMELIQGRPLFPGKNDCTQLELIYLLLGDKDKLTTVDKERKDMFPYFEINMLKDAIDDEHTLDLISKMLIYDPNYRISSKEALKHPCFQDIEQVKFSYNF
Protein kinase 7 (PK7), Plasmodium falciparum 3D7 (PF3D7_0213400), sequence (Q7YTF7 1-343): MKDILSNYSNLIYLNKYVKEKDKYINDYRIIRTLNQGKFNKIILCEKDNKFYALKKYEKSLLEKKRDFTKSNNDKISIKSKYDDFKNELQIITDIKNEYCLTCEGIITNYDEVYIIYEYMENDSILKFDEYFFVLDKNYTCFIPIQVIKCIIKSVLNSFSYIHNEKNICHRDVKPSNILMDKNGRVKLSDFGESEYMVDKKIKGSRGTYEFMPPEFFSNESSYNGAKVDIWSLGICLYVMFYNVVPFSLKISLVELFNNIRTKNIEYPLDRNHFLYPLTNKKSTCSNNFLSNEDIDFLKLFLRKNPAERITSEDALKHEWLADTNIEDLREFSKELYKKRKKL
Calcium-dependent protein kinase 1 (Plasmodium falciparum (isolate 3D7)), sequence (P62344 whole entry, looked up): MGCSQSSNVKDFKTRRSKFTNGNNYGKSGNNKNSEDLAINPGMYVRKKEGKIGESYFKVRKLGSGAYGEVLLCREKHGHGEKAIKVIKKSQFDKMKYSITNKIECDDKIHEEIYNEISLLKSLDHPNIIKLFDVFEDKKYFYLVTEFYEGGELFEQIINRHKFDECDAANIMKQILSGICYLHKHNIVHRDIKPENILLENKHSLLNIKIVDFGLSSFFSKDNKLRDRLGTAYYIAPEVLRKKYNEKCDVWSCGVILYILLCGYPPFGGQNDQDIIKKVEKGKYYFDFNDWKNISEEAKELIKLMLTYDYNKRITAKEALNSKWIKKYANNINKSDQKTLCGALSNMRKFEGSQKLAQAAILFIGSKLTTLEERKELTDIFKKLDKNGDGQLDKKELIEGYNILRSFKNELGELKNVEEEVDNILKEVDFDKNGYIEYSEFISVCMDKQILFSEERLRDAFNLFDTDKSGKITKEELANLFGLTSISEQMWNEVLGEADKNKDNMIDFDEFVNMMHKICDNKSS

CCCCCCn1c(Sc2ccc(C#N)c([N+](=O)[O-])c2)nnc1-c1ccccc1
inactive: growth inhibition [1] 41% | inhibition [2] 23% | inhibition [3] -1% | outcome [5] | outcome [6] | outcome [7] | outcome [8]
active: growth inhibition [4] 97%

CCN(CC)CCNC(=O)c1ccc(NC(=O)c2cc(-c3ccncc3)nc3ccccc23)cc1
active: growth inhibition [4] 97%
inactive: growth inhibition [1] 2% | inhibition [2] 1% | inhibition [3] -3% | outcome [5] | outcome [6] | outcome [7] | outcome [8]

Cc1ccccc1C1CCN(C2CCC(NC(=O)/C=C/c3ccc(Cl)cc3)CC2)CC1 (centres undefined)
active: inhibition [2] 78% | growth inhibition [4] 99%
inactive: growth inhibition [1] 25% | inhibition [3] 4% | outcome [5] | outcome [6] | outcome [7] | outcome [8]

COc1cc2nc(N3CCC(CCCC4CCNCC4)CC3)nc(NCc3ccccn3)c2cc1OC
active: growth inhibition [4] 101%
inactive: growth inhibition [1] 6% | inhibition [2] 2% | inhibition [3] 3% | outcome [5] | outcome [6] | outcome [7] | outcome [8]

Cc1cc(N(C)C)nc(Nc2ccc(NC(=O)c3ccccc3Cl)cc2)n1
inactive: growth inhibition [1] 31% | inhibition [2] 3% | inhibition [3] -2% | outcome [5] | outcome [6] | outcome [7] | outcome [8]
active: growth inhibition [4] 88%

CCCCN(CCCC)CCCN(CCCN(CCCC)CCCC)c1cc(C)nc(Nc2ccc(Br)cc2)n1
active: growth inhibition [1] 98% | inhibition [2] 51% | growth inhibition [4] 99%
inactive: inhibition [3] -4% | outcome [5] | outcome [6] | outcome [7] | outcome [8]

COc1ccc(CNCc2ccc(-c3cccc(-c4nc5ccccc5[nH]4)c3)cc2)cc1
inactive: inhibition [3] -3% | outcome [5] | outcome [6] | outcome [7] | outcome [8]
active: growth inhibition [1] 85% | inhibition [2] 57% | growth inhibition [4] 101%

C=CCn1c(SCC(=O)Nc2cc(C)ccc2OC)nc2sc(C)cc2c1=O
active: growth inhibition [1] 86% | growth inhibition [4] 100%
inactive: inhibition [2] 6% | inhibition [3] -5% | outcome [5] | outcome [6] | outcome [7] | outcome [8]

Cc1ccc(O)cc1Nc1ccnc2cc(-c3ccncc3)ccc12
inactive: inhibition [2] 16% | inhibition [3] 6% | outcome [5] | outcome [6] | outcome [7] | outcome [8]
active: growth inhibition [1] 84% | growth inhibition [4] 100%

N#CCCN1CCN(Cc2cccc(-c3ccc(-c4nc5ccccc5[nH]4)cc3)c2)CC1
active: growth inhibition [4] 93%
inactive: growth inhibition [1] 20% | inhibition [2] 18% | inhibition [3] -9% | outcome [5] | outcome [6] | outcome [7] | outcome [8]

COc1ccc(-c2ccc(NC(=O)c3ccc(C#N)cc3)cc2)cc1CN1CCCC1
active: growth inhibition [1] 51% | growth inhibition [4] 95%
inactive: inhibition [2] 40% | inhibition [3] 5% | outcome [5] | outcome [6] | outcome [7] | outcome [8]

CCOC(=O)c1c(NC(NC(=O)c2ccc(C(C)(C)C)cc2)C(Cl)(Cl)Cl)sc2c1CCCC2 (centres undefined)
inactive: inhibition [2] 1% | inhibition [3] -3% | outcome [5] | outcome [6] | outcome [7] | outcome [8]
active: growth inhibition [1] 94% | growth inhibition [4] 98%

COc1ccc(CN2CCN(Cc3cc(Cl)ccc3O)CC2CCO)c(C)c1C (centres undefined)
active: growth inhibition [1] 76% | growth inhibition [4] 94%
inactive: inhibition [2] 1% | inhibition [3] 3% | outcome [5] | outcome [6] | outcome [7] | outcome [8]

COc1ccc(CN2CCC(C(=O)Nc3cccc(-c4cccc(Cl)c4)c3)CC2)cc1O
active: growth inhibition [4] 91%
inactive: growth inhibition [1] 0% | inhibition [2] 25% | inhibition [3] -2% | outcome [5] | outcome [6] | outcome [7] | outcome [8]

Cc1[nH]n(-c2cccc(Cl)c2)c(=O)c1-c1ccc(Cl)cc1
active: growth inhibition [4] 99%
inactive: growth inhibition [1] 41% | inhibition [2] 0% | inhibition [3] -8% | outcome [5] | outcome [6] | outcome [7] | outcome [8]

Cc1c(F)cc(C(=O)NC2CC2)cc1-c1ccc2c(cnn2S(=O)(=O)c2ccc(F)c(F)c2)c1
inactive: inhibition [2] 49% | inhibition [3] -2% | outcome [5] | outcome [6] | outcome [7] | outcome [8]
active: growth inhibition [1] 76% | growth inhibition [4] 91%

Cc1c2ccncc2c(C)c2c1[nH]c1cc(Cc3ccccc3)c(O)cc12
inactive: inhibition [3] -4% | outcome [5] | outcome [6] | outcome [7] | outcome [8]
active: growth inhibition [1] 99% | inhibition [2] 99% | growth inhibition [4] 100%

COc1cccc2cc(C(=O)N[C@@H](CC(C)C)C(=O)N[C@H](/C=N/NC(=O)OC(C)(C)C)CC(C)C)oc12
inactive: inhibition [2] 8% | inhibition [3] -2% | outcome [5] | outcome [6] | outcome [7] | outcome [8]
active: growth inhibition [1] 57% | growth inhibition [4] 88%

CC(=O)N1N=C(c2[nH]c3ccc(Br)cc3c2C)OC1c1ccccc1 (centres undefined)
inactive: inhibition [2] 8% | inhibition [3] 0% | outcome [5] | outcome [6] | outcome [7] | outcome [8]
active: growth inhibition [1] 68% | growth inhibition [4] 86%

Nc1nccc2ccc(Oc3ccncc3)cc12
active: growth inhibition [1] 81% | growth inhibition [4] 91%
inactive: inhibition [2] -3% | inhibition [3] -2% | outcome [5] | outcome [6] | outcome [7] | outcome [8]

Cc1noc(C)c1-c1cccc(CNCc2ccc(-c3cccc(-c4nc5ccc(F)cc5[nH]4)c3)cc2)c1
inactive: inhibition [2] 37% | inhibition [3] 4% | outcome [5] | outcome [6] | outcome [7] | outcome [8]
active: growth inhibition [1] 84% | growth inhibition [4] 102%

Cc1cccc(CN2CCC(CNC(=O)c3cc4c(-c5ccccc5F)nn(C)c4s3)CC2)c1
active: growth inhibition [4] 85%
inactive: growth inhibition [1] 15% | inhibition [2] 18% | inhibition [3] -4% | outcome [5] | outcome [6] | outcome [7] | outcome [8]

COc1ccc2ncc(F)c(NC(=O)C3CCC(NCc4cc5c(F)cccc5[nH]4)CC3)c2n1 (centres undefined)
inactive: growth inhibition [1] 29% | inhibition [2] 39% | inhibition [3] -1% | outcome [5] | outcome [6] | outcome [7] | outcome [8]
active: growth inhibition [4] 91%
